NS1 function inh = blocks influenza NS1 protein function | actives 0.4% (n = 270,000) | Potency, µM (highest dose often 46.1 µM) | AID 2326; note: actives are rising curves; nearly all actives have a fitted effect of over 50% in size
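A cell-based growth assay was used: compounds that relieve NS1-induced slow growth of budding yeast raise OD600. Assay medium was yeast nitrogen base with ammonium sulphate and -URA supplement, pH 6.0, with 2% galactose.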
Pf growth 48h = P. falciparum growth inhibition at 48 hours (one generation); Potency, µM (highest dose often 28.7 µM), usual class: inhibitors; actives 5.9% (n = 310,000); AID 504832; P. falciparum luciferase growth in erythrocytes, 48 h; active = well fitted inhibition curve with a large enough effect; inconclusive = small, poorly fitted or top-dose-only effect, or another doubt; inactive = no such curve, though single readings can be large or run the other way
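Growth was read as firefly luciferase luminescence after a 48 h, 37 C, 5% CO2 exposure of compounds to reporter-bearing P. falciparum cultures (0.1% parasitemia, 2% hematocrit final) in Albumax-supplemented RPMI 1640.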
CHX counter = counter-screen for Shiga toxin inhibitors: cycloheximide protein synthesis inhibition. actives 12% (n = 300,000). max response, %. AID 2314. cell reporter, cycloheximide protein synthesis inhibition counterscreen; in the data active = max response mostly above about 13%, no sharp cut-off; inactive = mostly below about 14%; note: read at 38.3 µM for the half of the compounds with a filed dose
Pf growth 96h = P. falciparum growth inhibition at 96 hours. actives 6.9% (n = 320,000). P. falciparum luciferase reporter growth, 96 h. Potency, µM (top dose mostly 28.7 µM), actives largely listed as inhibitors; active = well fitted inhibition curve with a large enough effect; inconclusive = small, poorly fitted or top-dose-only effect, or another doubt; inactive = no such curve, though single readings can be large or run the other way
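Erythrocytes infected with luciferase-expressing P. falciparum were dispensed at 2% hematocrit and 0.05% parasitemia (final), then incubated with compounds 96 hours at 37 C in 5% CO2. Luminescence after detection reagent addition reported growth.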
Shiga inhibitor = blocks Shiga toxin action in Vero cells | AID 2315 | Vero cells, Shiga toxin protein synthesis inhibition reporter | actives 9.2% (n = 290,000) | inhibition, % at 38.7 µM; in the data active = inhibition mostly above about 28%, no sharp cut-off; inactive = mostly below about 43%
SARS PLP yeast = inhibitors of SARS-CoV papain-like protease in yeast; S. cerevisiae expressing SARS-CoV PLpro, growth rescue; Potency, µM (doses to about 32.9 µM), hits mostly activators; actives 0.19% (n = 330,000); note: nearly all actives have a fitted effect of over 55% in size
Each line names hits and unclear results; the compound was inactive in the other large screens. Shown are actives, neighbours in structure and some others; about 21% of the full set was active somewhere. Unless noted, calls come from the whole dose curve.

COc1cnc(-c2ccccn2)nc1Oc1ccccc1Cl	Pf growth 48h 7.38µM, CHX counter 29.6, Pf growth 96h 2.62µM
COc1ccccc1/C=C/c1nc(S(=O)(=O)c2ccccc2)c(NCCN(C)C)o1	Pf growth 48h inconclusive
CCCOc1cccc(C2C(C(=O)c3ccc(C)o3)=C(O)C(=O)N2c2nc(C)c(C(C)=O)s2)c1 (stereo not drawn)	NS1 function inh inconclusive, Pf growth 96h inconclusive
O=C(Nc1ccc(C(=O)N2CCC(O)(c3ccc(Cl)c(C(F)(F)F)c3)CC2)cc1)c1ccc(Br)o1	Pf growth 48h inconclusive, Pf growth 96h 13.1µM (no result: NS1 function inh, CHX counter, Shiga inhibitor)
CCOC(=O)c1c(NC(=O)COC(=O)CCOc2ccc(C)cc2)sc(C(=O)N(C)C)c1C	none (no result: NS1 function inh, CHX counter, Shiga inhibitor)
CCCCNC1C(CC)C(CCC)C(C#N)(C#N)C1(C#N)C#N (stereo not drawn)	Pf growth 48h 12µM, Pf growth 96h inconclusive
CCOc1ccc(-c2c(C(=O)N/N=C/C3CCCCC3)nnn2-c2nonc2N)cc1	none
Cn1c(NC(=O)/C=C\c2ccccc2)cc(=O)n(C)c1=O	CHX counter 36, Shiga inhibitor 80 (no result: NS1 function inh)
COc1cccc(CN2CCC(C(=O)N3CCC(C)CC3)CC2)c1	none
O=C(O)C1CCCCN1C(=O)c1cc2c(s1)CCCCC2 (stereo not drawn)	none (no result: NS1 function inh, CHX counter, Shiga inhibitor)
CSCC(O)Cn1ncc2ccccc2c1=O (stereo not drawn)	CHX counter 20.9
CN(C)c1cc[n+](CC(=O)Nc2ccc(OC(F)F)cc2)cc1	Pf growth 48h 2.33µM, Pf growth 96h 0.465µM
COc1ccc(NC(=O)c2ccc(NCCCN3CCOCC3)c([N+](=O)[O-])c2)cc1	Pf growth 48h inconclusive
O=C(CCc1ccccc1)NC(c1cccs1)c1cc(Cl)c2cccnc2c1O (stereo not drawn)	Pf growth 48h 0.41µM
Cn1/c(=N/N=C/c2ccc(Cl)c([N+](=O)[O-])c2)sc2ccccc21	none
CC(C)Cn1c(NCCN(C)C)nc2c1c(=O)[nH]c(=O)n2C	none (no result: Pf growth 96h)
Cc1ccccc1S(=O)(=O)Cc1ccc(C(=O)NCc2cccnc2)o1	Pf growth 96h 9.3µM
O=C(/C=C/c1ccccc1Cl)NCc1cccs1	CHX counter 48, Shiga inhibitor 89
CCC(C)(C)NC(=O)c1ccc2c(c1)N(CC(=O)NC1CCCC1)C(=O)C(C)(C)O2	Pf growth 96h 6.6µM
CCn1cc(C2=NOC(C(=O)Nc3ccc4c(c3)OCO4)C2)c(C)n1 (stereo not drawn)	Pf growth 48h inconclusive, Pf growth 96h 0.52µM
O=C(NC1=NCCS1)C1COc2ccccc2O1 (stereo not drawn)	none
Cc1ccc(C(=O)Nc2nnc(-c3ccncc3)o2)cc1	CHX counter 9.8
S=C1NCCOCCNC(=S)NCCOCCOCCN1	none
Cc1ccccc1-n1nnnc1Sc1nnnn1-c1ccccc1	Pf growth 48h 8.3µM (no result: Pf growth 96h)
Cc1ccc2cccc(OCC(=O)N3CC(C)CC(C)C3)c2n1 (stereo not drawn)	none (no result: NS1 function inh)
Cc1ccc(O)c(/C=N/NC(=O)c2[nH]ncc2Br)c1	CHX counter 34, Pf growth 96h inconclusive, Shiga inhibitor 59
O=[N+]([O-])c1cccc(/C=N/Nc2cc(N3CCOCC3)ncn2)c1	Pf growth 96h inconclusive (no result: Pf growth 48h)
CCN(CC)S(=O)(=O)c1ccc(C(=O)OCn2c(SC)nnc(C)c2=O)cc1	none
CCCc1nn(C)c(C(=O)Nc2ccc3ccccc3c2)c1Cl	CHX counter 49, Shiga inhibitor 54
COc1cc(C(=O)Nc2cc(C(F)(F)F)ccc2N2CCOCC2)ccc1OCC(=O)N1CCOCC1	Pf growth 48h inconclusive (no result: NS1 function inh, CHX counter, Shiga inhibitor)
Oc1ccc(N=Nc2ccccc2-c2nn[nH]n2)c(O)c1	SARS PLP yeast inconclusive (no result: Pf growth 48h)
CCc1ccccc1N/N=C(/C)c1c(O)cc(C)oc1=O	none
CC(C(N)=O)N1C(=O)c2cccc3cccc1c23 (stereo not drawn)	none (no result: Pf growth 96h)
COc1cc(-n2c(C)nc3cc(C(=O)O)ccc32)cc(OC)c1OC	none (no result: NS1 function inh)
C#CCOCCOCCOCCNc1nc(N2CCN(C(=O)CCCCCCCCCCNC(=O)[C@H](CO)n3cc(CCCSC)nn3)CC2)nc(N2CCN(C(=O)CCCCCCCCCCNC(=O)[C@H](CCCN=C(N)N)n3cc(C[C@@H](C)CC)nn3)CC2)n1	Pf growth 48h 1.5µM, Pf growth 96h 5.2µM (no result: NS1 function inh, CHX counter, Shiga inhibitor)
O=C(Nc1nc2ccccc2[nH]1)C1CCCC1	CHX counter 60, Shiga inhibitor 81 (no result: NS1 function inh)
N=c1oc2cc(O)ccc2cc1C(=O)Nc1ccc(Cl)cc1	CHX counter 43, Shiga inhibitor 114
C=CCn1c(SCC(=O)Nc2ncc(Cc3cc(Cl)ccc3Cl)s2)nnc1-c1ccncc1	Pf growth 96h inconclusive
C/C(=N\N=C(c1ccccc1)c1ccccc1)c1cccs1	none
O=C(Nc1ccc(-c2nc3cccnc3s2)cc1)c1ccco1	CHX counter 34, Shiga inhibitor 74
COC(=O)c1cccc(NC(=O)Nc2ccc(Cl)cc2Cl)c1	Pf growth 96h inconclusive
CC(C)c1nc(SCC(=O)Nc2ccc(C(=O)O)cc2)c2c3c(sc2n1)CCCC3	none
COc1ccc(C(=O)NCc2ncccc2C)cc1OC1CCN(C(C)=O)CC1	none
COc1ccc(NC(=O)C(=O)c2cn(CC(=O)N3CCCC3)c3ccccc23)cc1OC	Pf growth 96h inconclusive
CCOC(=O)/C(=C\c1ccc(OC(F)F)cc1)C1=Nn2c(nnc2-c2ccc(Cl)cc2)SC1	Pf growth 48h inconclusive, Pf growth 96h inconclusive
CC(C)(C)NC(=O)c1nc2ccccc2s1	CHX counter 20.5, Shiga inhibitor 46.6
CC1CCN(c2nc3ccccc3nc2C(C#N)C(=O)OC2CCCCC2)CC1 (stereo not drawn)	Pf growth 96h inconclusive
COC(=O)C(NS(=O)(=O)CCl)C(C)C (stereo not drawn)	none (no result: NS1 function inh, Pf growth 48h, Pf growth 96h, SARS PLP yeast)
C=CCN(C(=O)CC(NC(C)=O)c1ccccc1)c1nc(-c2ccc(S(C)(=O)=O)cc2)cs1 (stereo not drawn)	Pf growth 48h 9.3µM, CHX counter 31, Pf growth 96h inconclusive, Shiga inhibitor 79
CCOc1ccccc1NC(=O)N1CCc2ccccc2C1	Pf growth 48h inconclusive, CHX counter 18.7
COc1ccc(S(=O)(=O)N2CCC(C(=O)NCc3ccncc3)CC2)cc1Cl	Pf growth 96h 1.85µM
CCCCNC(=O)Nc1ccc(C2SCCS2)cc1	CHX counter 47.0, Pf growth 96h inconclusive, Shiga inhibitor 86.5
Cc1cccc(CSc2nnc3c(n2)[nH]c2ccccc23)c1	Pf growth 48h 1.47µM, Pf growth 96h 1.85µM
Cc1c(C)c2c(OCC(=O)N3CCC[C@H]3C(=O)O)cc3c(c2oc1=O)CCC(C)(C)O3	NS1 function inh inconclusive, Pf growth 48h inconclusive, Pf growth 96h 13µM
Cc1ccc(S(=O)(=O)N/N=C\c2cn(-c3ccccc3)nc2-c2ccccc2)cc1	CHX counter 19.7
